PubChem BioAssay AID624484 (NMMLSC, 2012)
Some of the results follow. Active and inactive are the calls of the source.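 How the source made its calls: active means compounds whose half-maximal effective concentration is below 100 µM; inactive means the rest.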

Assay: empty-vector K562 compound effect – cell-based, flow cytometry, cherry pick set 2, counter-screen for ABCB6 inhibitor project, dose response (AID 624484)
Conditions: K562 empty-vector cells, 1 h; series mostly up to 100 µM

With `Cc1ccc(CS(=O)(=O)c2ncc(Cl)c(C(=O)Nc3nnc(C)s3)n2)cc1` the outcome was “inactive”.
